# In PubChem BioAssay:
# Calls of active or inactive are those of the source.
# Test system: Neuregulin-1 EGF-like domain
# Assay: binders of neuregulin-1 EGF-like domain, primary screen, biochemical, small-molecule microarray, 635 nm fluorescence (AID 1081);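 also: binding of the protein to compounds printed on small-molecule microarray slides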
# Settings: small-molecule microarray binding, higher = more signal
row,SMILES,composite z-score
1,O=C1c2ccccc2[C@](Cc2ccccc2I)(C(=O)NCC(F)(F)F)[C@H](c2ccc(CO)cc2)N1Cc1ccccc1C(F)(F)F,1.2
2,C=CCC(OC(C)=O)[C@@H]1[C@@H](N(Cc2cccc3ccccc23)C(=O)Cc2ccc(F)cc2)c2cc(OCCCO)ccc2N1C(=O)Cc1ccc2ccccc2c1 (stereo partly drawn),-0.607
3,C=CCN1C(=O)[C@@]2(Cc3ccccc3)N=C(c3ccc(OCCCO)cc3)O[C@H]2c2ccccc21,1.14
4,Cc1ccc(N2C(=O)c3ccccc3[C@@H](C(=O)NCc3ccccc3)[C@@H]2c2ccc(CO)cc2)nc1,0.908
5,CO[C@H]1COC(=O)[C@H](C)COC(=O)[C@H](Cc2ccccc2)NC(=O)CC=C[C@H]1C,-0.942
6,CN(C)CCCC[C@@H]1NC(=O)[C@@H]2C[C@H](C(=O)NCCCCCNC(=O)CS)[C@H](c3ccc(O)cc3)N2C1=O,1.22
7,O=C1O[C@H](c2ccccc2)[C@H](c2ccccc2)N2[C@H]1[C@@H](C(=O)NC[C@H](O)c1ccccc1)[C@]1(C(=O)Nc3ccc(C#CC4=CCCCC4)cc31)[C@H]2c1ccc(OCCO)cc1,1.02

# Test system: not listed separately
# Assay: FRG1 promoter luciferase signal modulators, primary screen, FRG1 inhibition for FSHD, cell-based, C2C12 myotubes, firefly/Renilla luciferase, luminescence (AID 1084)
# Settings: higher = more signal, called active from +8 up or from −8 down
row,SMILES,z-score
1,CCOC(=O)C[C@H]1[C@H](OC(=O)Cc2ccc3c(c2)OCO3)[C@@H](NC(=O)c2ccc3ccccc3c2)c2cc(OCCCO)ccc2N1C(=O)Cc1ccc(OC)cc1,-1.63 (inactive)
2,O=C(NCc1ccccc1)c1ccc(Br)cc1[N+](=O)[O-],-0.567 (inactive)
3,CC(C)(C)OC(=O)CC[C@]1(C(=O)N2CCCCC2)N=C(c2ccc(OCCCO)cc2)O[C@H]1c1ccccc1,-4.25 (inactive)
4,C=CCNC(=O)[C@@H]1[C@H]2C(=O)O[C@H](c3ccccc3)[C@H](c3ccccc3)N2[C@H](c2ccc(OCCO)cc2)[C@@]12C(=O)N(C(=O)OCCOC)c1ccc(C#CC3(O)CCCCCC3)cc12,0.132 (inactive)
5,CCCC=C(CCC)[C@@H](NS(=O)(=O)c1ccc(C(F)(F)F)cc1)c1ccc(-c2ccccc2)cc1,-0.001 (inactive)
6,NC(=O)NCC#Cc1ccc2c(c1)[C@]1(C(=O)N2)[C@H](C(=O)N2CCCCCCC2)[C@H]2C(=O)O[C@H](c3ccccc3)[C@H](c3ccccc3)N2[C@@H]1c1ccccc1OCCO,0.423 (inactive)
7,C=C[C@H](OC)[C@@H](OC(=O)Nc1ccc(SC)cc1)c1ccc(O)c(F)c1,4.46 (inactive)
8,CO[C@H]1COC(=O)CC=C[C@H](C)COC(=O)[C@@H](OCc2ccccc2)C=C[C@@H]1C,0.236 (inactive)
9,CC(C)C[C@@H]1NC(=O)[C@H]2C[C@@H](C(=O)NCCCCCC[N+](C)(C)C)[C@@H](c3ccc(O)cc3)N2C1=O,2.82 (inactive)
10,CO[C@H]1COC(=O)[C@@H](C)NC(=O)CC=C[C@@H](C)[C@H](OC)COC(=O)CC=C[C@@H]1C,-1.32 (inactive)
11,C=CC[C@@]12N=C(c3ccc(OCCCO)cc3)O[C@@H]1c1ccccc1CN(Cc1ccccc1)C2=O,-4 (inactive)
12,COc1ccc([Si](C)(C)[C@@H]2[C@@H](CC(=O)N(CCO)Cc3ccccc3)O[C@]3(C(=O)N(Cc4cccc(N5CCC5=O)c4)c4ccccc43)[C@H]2C)cc1,-0.645 (inactive)
13,CN(C)CCCC[C@@H]1NC(=O)[C@@H]2C[C@H](C(=O)O)[C@H](c3ccc(O)cc3)N2C1=O,1.7 (inactive)
14,CCOC(=O)C1=CCC(c2cccc3ccccc23)N(S(=O)(=O)c2ccc(C)cc2)C1 (stereo not drawn),-1.05 (inactive)
15,CO[C@@H]1COC(=O)CC=C[C@@H](C)[C@H](OC)COC(=O)CC=C[C@H]1C,0.211 (inactive)
16,C=C(COC)/C(=C/C[C@H](OC(C)=O)c1ccc(OCCO)cc1)c1cnc2ccccc2c1,0.345 (inactive)
17,CO[C@H]1O[C@H](CO)[C@@H](OC(=O)Nc2ccc(Oc3ccccc3)cc2)[C@H](OC(=O)Nc2ccccc2-c2ccccc2)[C@H]1OC(=O)Nc1ccccc1-c1ccccc1,-0.441 (inactive)
18,CCC1=C2CN(Cc3ccccc3Br)[C@@H]([C@@H](O)Cc3ccccc3)C2C=CCC1 (stereo partly drawn),-1.83 (inactive)

row,SMILES,z-score
1,[N-]=[N+]=NCc1ccccc1C[C@@]1(C(=O)N2CCOCC2)N=C(c2ccc(OCCCO)cc2)O[C@@H]1c1ccccc1N=[N+]=[N-],-2.14 (inactive)
2,C=CC(=O)O[C@@H](Cc1ccccc1)[C@H]1C2C=CCCC=C2CN1Cc1cccc(Cl)c1 (stereo partly drawn),-1.44 (inactive)
3,NC(=O)[C@H]1[C@@H]2C(=O)O[C@@H](c3ccccc3)[C@@H](c3ccccc3)N2[C@@H](c2ccc(O)cc2)[C@]12C(=O)Nc1ccc(C#CCCO)cc12,-0.89 (inactive)
4,NC(=O)NCC#Cc1ccc2c(c1)[C@]1(C(=O)N2)[C@H](C(N)=O)[C@H]2C(=O)O[C@H](c3ccccc3)[C@H](c3ccccc3)N2[C@@H]1c1ccccc1OCCO,-0.317 (inactive)
5,C=CC[C@]1(C(N)=O)N=C(c2ccc(OCCCO)cc2)O[C@H]1c1ccccc1CN=[N+]=[N-],1.2 (inactive)
6,C[N+](C)(C)CCCCNC(=O)[C@@H]1C[C@@H]2C(=O)N3CCC[C@H]3C(=O)N2[C@@H]1c1cccc(OCCO)c1,1.19 (inactive)
7,O=C1O[C@H](c2ccccc2)[C@H](c2ccccc2)N2[C@H]1[C@@H](C(=O)Nc1nc3ccccc3s1)[C@]1(C(=O)Nc3ccc(C#CC4(O)CCCCCC4)cc31)[C@H]2c1ccc(O)cc1,0.36 (inactive)
8,COc1ccc(C(O)C2C=CC3C(=O)N(C)C(=O)C3N2N2CCCCC2)cc1OCc1ccccc1 (stereo not drawn),0.451 (inactive)
9,CC1=C([C@H](O)CCc2ccccc2)[C@H](CO)[C@@H]2C(=O)N(Cc3ccccc3)C(=O)[C@@H]2C1,-0.69 (inactive)
10,C=C[C@H](OC)[C@@H](OC(=O)Nc1ccc(SC)cc1)c1ccc(OC)c(O)c1,1.2 (inactive)
11,CC(C)(C)OC(=O)CC[C@@]1(C(=O)NCc2ccccc2)N=C(c2ccc(OCCCO)cc2)O[C@@H]1c1ccccc1,-2.49 (inactive)
12,O=C1c2ccccc2[C@](Cc2ccccc2I)(C(=O)NCC(F)(F)F)[C@H](c2ccc(CO)cc2)N1Cc1ccccc1C(F)(F)F,-0.307 (inactive)
13,C=CCC(OC(C)=O)[C@@H]1[C@@H](N(Cc2cccc3ccccc23)C(=O)Cc2ccc(F)cc2)c2cc(OCCCO)ccc2N1C(=O)Cc1ccc2ccccc2c1 (stereo partly drawn),-1.32 (inactive)
14,C=CCN1C(=O)[C@@]2(Cc3ccccc3)N=C(c3ccc(OCCCO)cc3)O[C@H]2c2ccccc21,-2.86 (inactive)
15,Cc1ccc(N2C(=O)c3ccccc3[C@@H](C(=O)NCc3ccccc3)[C@@H]2c2ccc(CO)cc2)nc1,-0.702 (inactive)
16,CO[C@H]1COC(=O)[C@H](C)COC(=O)[C@H](Cc2ccccc2)NC(=O)CC=C[C@H]1C,-0.412 (inactive)
17,CN(C)CCCC[C@@H]1NC(=O)[C@@H]2C[C@H](C(=O)NCCCCCNC(=O)CS)[C@H](c3ccc(O)cc3)N2C1=O,0.47 (inactive)
18,O=C1O[C@H](c2ccccc2)[C@H](c2ccccc2)N2[C@H]1[C@@H](C(=O)NC[C@H](O)c1ccccc1)[C@]1(C(=O)Nc3ccc(C#CC4=CCCCC4)cc31)[C@H]2c1ccc(OCCO)cc1,0.315 (inactive)
